In the library only some 2.3% were active in any assay of this set; here they are far more common.
A549 tox: Nrf2 qHTS screen for inhibitors: counterscreen for cytotoxicity. 0.16% of 390,000 active. Potency, µM (series often up to 46 µM), usual class: inhibitors. A549 ARE-Fluc cells, CellTiter-Fluor viability, 18-24 h
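A549 ARE-Fluc cells in 5% FBS OPTI-MEM, 5000 cells/well, rested 2 h then exposed to compounds in concentration-response for 18-24 h at 37 °C. Viability by CellTiter-Fluor fluorescence (Ex 405/Em 525) after 30 min; luciferase luminescence (BugLite, 15 min, RT) read afterwards.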
miR-21 reporter: qHTS Assay for Modulators of miRNAs and/orActivators of miR-21 | 340,000 tested, under 10 active | Potency, µM (titrated, usually from 38.3 µM), usual class: activators | HeLa miR-21 FLuc reporter, luciferase, 48 h;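 also: miR-21 action dims this reporter so a rising signal means less miR-21 action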
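Luminescence from a firefly luciferase reporter carrying a miR-21 binding site downstream, stably expressed under a CMV promoter in HeLa cells that make miR-21 endogenously, reports miRNA modulation after 48 h compound exposure up to approximately 40uM final.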
Mito fusion yeast: qHTS Assay for Small Molecule Inhibitors of Mitochondrial Division or Activators of Mitochondrial Fusion; S. cerevisiae fusion-defective mutant growth rescue, CellTiterGlo 48 h; Potency, µM (titrated, usually from 46.1 µM), usual class: activators; 0.23% of 320,000 active; also: nearly all actives have a fitted effect of over 45% in size
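Read-out: ATP-based luminescence (CellTiterGlo, 10 min ambient) reporting growth of fusion-defective ts yeast after 48 hours at 37C on glycerol/ethanol YPEG medium in the presence of compound.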
Nrf2 block: Nrf2 qHTS screen for inhibitors; Potency, µM (doses to about 46 µM), usual class: inhibitors; A549 ARE-Fluc reporter, luciferase luminescence, 18-24 h; 2.1% of 360,000 active; AID 504444, 2011; also: nearly all actives have a fitted effect of over 60% in size
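A549 ARE_Fluc cells (5000/well, 5% FBS OPTI-MEM) pre-incubated 2 h, then treated with compounds 18-24 h at 37C/5% CO2 in concentration-response. CellTiter-Fluor viability read first; BugLite luciferase luminescence after 15 min at room temperature gives Nrf2 activity.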
Nrf2 ARE act: qHTS of Nrf2 Activators; AREc32 ARE-luciferase reporter (MCF7-derived line), luminescence, 24 h; Potency, µM (titrated, usually from 46.1 µM), actives largely listed as activators; 0.31% of 410,000 active; AID 624171, 2012; also: nearly all actives have a fitted effect of over 65% in size
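Nrf2 activation is followed as ARE-luciferase induction in the AREc32 line after one day of compound treatment; luminescence is read with Steady-Glo.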
Of the large screens only hits and unclear results are named; the others gave an inactive call. Calls follow the shape of the dose curve; as a rule, active = well fitted curve in the direction sought with a large enough effect; inconclusive = small, poorly fitted or top-dose-only effect, or another doubt; inactive = no such curve, though single readings can be large; an effect the other way counts as inactive or inconclusive.

O=c1c2ccccc2nc(N/N=C/c2c(O)ccc3ccccc23)n1O	A549 tox inconclusive, miR-21 reporter inconclusive, Nrf2 block 6.5µM
Cc1csc2ncnc(N3CCN(C(=S)Nc4ccc(C(F)(F)F)cc4)CC3)c12	Nrf2 block 26µM
O=C(Nc1ccc(Cn2cccn2)cc1)c1ccc(COc2ccccc2Br)cc1	A549 tox inconclusive, Nrf2 block 9.2µM
CCOC(=O)c1c(S(=O)(=O)N2CCCC(C(=O)N3CCN(c4ccc(F)cc4)CC3)C2)c(C)n(C)c1C (stereo not drawn)	none (no result: Mito fusion yeast, Nrf2 block)
Clc1ccc2[nH]cc(-c3nnnn3-c3ccc4ccccc4c3)c2c1	Nrf2 block 18µM
O=C1CCCC2=C1C1(CCSC1)N=C(Nc1nc3ccccc3o1)N2 (stereo not drawn)	none (no result: miR-21 reporter, Mito fusion yeast, Nrf2 ARE act)
CN1C(=O)c2ccccc2Sc2ccc(NC(=O)Nc3ccccc3F)cc21	miR-21 reporter inconclusive, Nrf2 block 21µM (no result: Mito fusion yeast)
COc1cccc(CCn2c(N)cc(=O)[nH]c2=S)c1OC	none (no result: miR-21 reporter, Mito fusion yeast, Nrf2 ARE act)
COc1ccc2cc(S(=O)(=O)N3CCCCC3)ccc2c1S(=O)(=O)N1CCCCC1	Nrf2 block 16µM
Cc1cc(C(=O)COc2ccccc2C(N)=O)c(C)n1CC1CCCO1 (stereo not drawn)	Nrf2 block 4.61µM
CCc1nnc(NC(=O)c2nc(S(=O)(=O)Cc3cccc(C)c3)ncc2Cl)s1	A549 tox inconclusive, miR-21 reporter inconclusive, Nrf2 block 23µM
Cc1ccc(C)c(N2CCN(CCCNC(=O)c3cnn(-c4ccc(F)cc4)c3C3CCN(C(=O)OC(C)(C)C)CC3)CC2)c1	A549 tox 18.4µM, Nrf2 block inconclusive (no result: Mito fusion yeast)
CCOc1ccc(C(=O)NCC(c2ccc(Cl)cc2)N2CCCCC2)cc1 (stereo not drawn)	none (no result: Mito fusion yeast)
Cc1cc(=O)n(C(C)C(=O)N2CCCc3ccccc32)c2c1c(C)nn2-c1ccccc1 (stereo not drawn)	A549 tox inconclusive, miR-21 reporter inconclusive, Nrf2 block 18µM (no result: Mito fusion yeast)
CCC(=O)NC(c1ccc(F)cc1)c1cc(Cl)c2cccnc2c1O (stereo not drawn)	Nrf2 block inconclusive (no result: miR-21 reporter, Mito fusion yeast, Nrf2 ARE act)
CCC1CCCCN1S(=O)(=O)c1cc(C(=O)Nc2ccc(C)c(F)c2)ccc1F (stereo not drawn)	none (no result: Mito fusion yeast, Nrf2 block)
O=C(Nc1ccccc1C(=O)N/N=C/c1ccco1)c1ccccc1	Nrf2 ARE act 3.5µM
Cc1ccc(C)c(N2CCN(CCCNC(=O)c3cnn(-c4cccc(Cl)c4)c3C3CCN(C(=O)OC(C)(C)C)CC3)CC2)c1	A549 tox inconclusive, Nrf2 block inconclusive (no result: Mito fusion yeast)
COc1ccc(Br)cc1C1NC(c2ccc3c(c2)OCO3)=CC(c2ccccc2O)N1 (stereo not drawn)	Nrf2 block inconclusive (no result: miR-21 reporter, Mito fusion yeast, Nrf2 ARE act)
CCN1CCOC(=O)C1CC(=O)Nc1cccc(OC)c1 (stereo not drawn)	none (no result: Mito fusion yeast)
COc1cc(CSc2nnnn2-c2ccc(C)cc2)cc(OC)c1OC	Nrf2 block 6.5µM
COc1ccc(Nc2ccc(S(=O)(=O)N3CCCCC3)cc2[N+](=O)[O-])cc1	A549 tox inconclusive, Nrf2 block 7.3µM
O=c1c2ccccc2nc(N/N=C/c2ccc(O)cc2)n1O	Nrf2 block inconclusive
Cc1cc(C(=O)CSc2nc3ccc(Cl)cc3[nH]2)c(C)n1CC1CCCO1 (stereo not drawn)	Nrf2 block 13µM
CCC(=O)NC(c1ccc(C)s1)c1cc(Cl)c2cccnc2c1O (stereo not drawn)	none (no result: miR-21 reporter, Mito fusion yeast, Nrf2 ARE act)
COc1ccc(O)c(/C=N/NC(=O)c2ccc(CSc3nc(C)cc(C)n3)cc2)c1	Nrf2 block 9.2µM
CSc1cc2c(s1)c1cnn(Cc3cccc(O)c3)c(=O)c1n2C	Nrf2 block inconclusive (no result: miR-21 reporter, Mito fusion yeast, Nrf2 ARE act)
Cc1cc(C)cc(N=Cc2ccc([N+](=O)[O-])s2)c1	Nrf2 ARE act inconclusive
Cc1nn2c(C)c(C(=O)N3CCN(c4ccccc4)CC3)cnc2c1-c1ccccc1	none (no result: Mito fusion yeast)
O=C(CN1N=C(C(F)(F)F)CC1(O)c1ccc([N+](=O)[O-])cc1)c1ccccc1 (stereo not drawn)	Mito fusion yeast 16µM
c1ccc(-c2nc(-c3ccco3)cs2)nc1	Nrf2 block inconclusive, Nrf2 ARE act 13µM
Clc1ccccc1-c1ncc(-c2ccccc2)o1	Nrf2 block inconclusive, Nrf2 ARE act 10µM
CSc1nc2nccc(-c3ccc(Oc4ccccc4)cc3)n2n1	Nrf2 block 18µM
CC(=O)c1ccc(NC(=O)C2CCCN2S(=O)(=O)c2ccc(F)cc2)cc1 (stereo not drawn)	none
Cc1c(C(O)(c2ccccc2)c2ccccc2)[n+]2ccccc2n1C	none (no result: miR-21 reporter, Mito fusion yeast, Nrf2 ARE act)
CCn1cc(C(=O)NCc2ccccc2)c(=O)c2cc(F)c(N3CCN(C(=O)c4ccco4)CC3)cc21	A549 tox inconclusive (no result: Nrf2 block)
FC(F)(F)c1cc(-c2cccs2)nc(-n2cc(Br)cn2)n1	Nrf2 ARE act 3.2µM
CCN(c1ccccc1)C(CNS(=O)(=O)c1ccccc1)c1ccccc1 (stereo not drawn)	miR-21 reporter inconclusive, Nrf2 block 23µM (no result: Mito fusion yeast)
CCCNC(=O)COC(=O)c1ccccc1C(=O)c1ccc(Cl)c([N+](=O)[O-])c1	miR-21 reporter inconclusive, Nrf2 ARE act inconclusive
CCOc1cc(CNCc2ccc(C(=O)O)cc2)ccc1OC	none
Cc1nc2ccccc2c(=O)n1/N=C/c1ccc([N+](=O)[O-])o1	miR-21 reporter inconclusive (no result: A549 tox, Nrf2 block, Nrf2 ARE act)
O=C(Nc1cc(Cl)ccc1Oc1ccccc1)c1cnccn1	none
Cc1cccc(-c2[nH]c(C(C)(C)C)nc2-c2ccc3nccnc3c2)n1	none (no result: A549 tox, miR-21 reporter, Nrf2 block, Nrf2 ARE act)
CCCCC(=O)NC(c1ccco1)c1cc(Cl)c2cccnc2c1O (stereo not drawn)	Nrf2 block inconclusive
Cc1ccc(C)c(N2CCN(C(=O)c3cnn(C(C)(C)C)c3C3CCN(C(=O)OC(C)(C)C)CC3)CC2)c1	Nrf2 block 20.6µM (no result: Mito fusion yeast)
COc1cc(OC)c(NC(=O)c2ccc(F)cc2)cc1Cl	Nrf2 block inconclusive
CC(=O)c1sc2nc(-c3cccs3)cc(C(F)(F)F)c2c1N	Nrf2 ARE act 6.3µM
COc1ccc(NC(=O)/C=C/c2ccc(Cl)cc2)cc1	Mito fusion yeast 5.2µM (no result: A549 tox, miR-21 reporter, Nrf2 block, Nrf2 ARE act)
COc1cc2nc(NC(=O)c3ccc(F)cc3Cl)sc(=O)c2cc1OC	Nrf2 block 6.5µM
O=C(N/N=C\c1ccco1)Nc1cccc(Cl)c1	Nrf2 block inconclusive, Nrf2 ARE act 5µM
Cn1nnnc1Sc1ncnc2scc(-c3ccccc3F)c12	Nrf2 block inconclusive (no result: miR-21 reporter, Mito fusion yeast, Nrf2 ARE act)
CN1C2CCC1/C(=C\c1ccccc1)C(=O)/C2=C\c1ccccc1	A549 tox inconclusive, Nrf2 block 25.9µM, Nrf2 ARE act inconclusive

Source: PubChem (National Center for Advancing Translational Sciences (NCATS))
